# Test results published in PubChem BioAssay (NCI).
# This is part of a sample that, as a whole, favours compounds with a hit. Of some 83,000 tested, about 20% had one in any assay.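 Negative percent growth values reflect cell death: -40 means 40% of the cells present at the start died, and -100 means all died.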 A number with no mark means an inactive call. Calls of active or inactive are those of the source. How the source made its calls: active means growth percent below 10; inactive means the rest.
# Columns and labels:
# Test in all cases: NCI-60 one-dose screen, 48 h (100 = growth as untreated, 0 = no growth, -100 = all killed)
# Details in all cases: 10 µM unless noted
# SK-MEL-2 melanoma = tested on: SK-MEL-2 melanoma
# SN12C renal = tested on: SN12C renal
# UO-31 renal = tested on: UO-31 renal
# TK-10 renal = tested on: TK-10 renal
# ACHN renal = tested on: ACHN renal
# CAKI-1 renal = tested on: CAKI-1 renal
# A498 renal = tested on: A498 renal
# CCRF-CEM leukemia = tested on: CCRF-CEM leukemia
# MOLT-4 leukemia = tested on: MOLT-4 leukemia
# SR leukemia = tested on: SR leukemia
# OVCAR-8 ovarian = tested on: OVCAR-8 ovarian
# OVCAR-5 ovarian = tested on: OVCAR-5 ovarian
# OVCAR-4 ovarian = tested on: OVCAR-4 ovarian
# SK-OV-3 ovarian = tested on: SK-OV-3 ovarian
# IGROV1 ovarian = tested on: IGROV1 ovarian
# OVCAR-3 ovarian = tested on: OVCAR-3 ovarian
# HS 578T breast = tested on: HS 578T breast
# NCI/ADR-RES ovarian = tested on: NCI/ADR-RES ovarian
# RPMI-8226 leukemia = tested on: RPMI-8226 leukemia
# EKVX NSCLC = tested on: EKVX NSCLC
Compound,growth (SK-MEL-2 melanoma) [%],growth (SN12C renal),growth (UO-31 renal),growth (TK-10 renal),growth (ACHN renal),growth (CAKI-1 renal),growth (A498 renal),growth (CCRF-CEM leukemia),growth (MOLT-4 leukemia),growth (SR leukemia),growth (OVCAR-8 ovarian),growth (OVCAR-5 ovarian) [%],growth (OVCAR-4 ovarian),growth (SK-OV-3 ovarian) [%],growth (IGROV1 ovarian),growth (OVCAR-3 ovarian),growth (HS 578T breast),growth (NCI/ADR-RES ovarian),growth (RPMI-8226 leukemia) [%],growth (EKVX NSCLC) [%]
CCOC(=O)c1cn2ncnc(Oc3ccc(NC(=O)NCCN4CCN(C)CC4)c(Cl)c3)c2c1C,91.9,65%,61.7%,97.5%,80%,76.3%,77.9%,44.3%,57.2%,-13.9% (active),64.7%,97.1,72.3%,95.2,73.3%,76.2%,74.3%,90.8%,–,–
C=CCc1cc(C)ccc1NC(C(=O)NCC(=O)OC)c1ccccc1 (centres undefined),96.4,91.4%,80.6%,106%,98.5%,88.1%,94.6%,105%,97.1%,95%,100%,86.7,105%,91.2,–,105%,106%,92.7%,–,–
c1ccc2c(-c3nc(-c4c[nH]c5ccncc45)cs3)c[nH]c2c1,97.8,68.9%,44.4%,56.4%,23.5%,17.1%,85.5%,2.54% (active),30%,–,60.2%,70.8,59.5%,73.3,54.2%,72.3%,72.3%,72.7%,10.9,–
CNC(C)[C@H]1CCC2C3CCC4C[C@@H](N(C)C(=O)c5ccccc5)CC[C@]4(C)C3CC[C@@]21C (some centres undefined),38.7,34.6%,-9.71% (active),65.4%,46.9%,58.2%,57.3%,21.7%,16.5%,34.5%,–,81.6,-5.3% (active),67,–,9.46% (active),38.7%,42.4%,–,–
Cc1c(C(=O)N[C@@H](Cc2ccccc2)C(=O)C(=O)NCc2ccc(F)cc2)[nH]c2ccccc2c1=O,108,78.9%,106%,107%,97.8%,96.9%,75.8%,103%,87.5%,–,102%,104,90.6%,99.6,96.8%,102%,105%,102%,87.9,–
C[C@]12CC[C@@H]3c4cc(OC(F)F)c(OS(N)(=O)=O)cc4CC[C@H]3[C@@H]1CC[C@@H]2O,46.3,32.6%,40.1%,94.2%,44.9%,41.4%,-8.42% (active),16.5%,18.7%,–,35.3%,49.3,63.2%,40.8,34.5%,-49.8% (active),27.8%,-1.45% (active),17.8,–
O=C1c2cccc3cccc(c23)C(=O)N1Nc1nc(N2CCOCC2)nc(N2CCN(c3ccccc3)CC2)n1,59.9,64.8%,29.9%,96%,41.2%,41.2%,-3.12% (active),56.9%,42%,23.7%,71.6%,83.8,79.9%,54.8,32.9%,11.2%,42.9%,37.8%,–,–
CCCCCCn1c(-c2ccc(C(=O)O/N=C(\N)c3ccc(OC)cc3)cc2)nc(-c2ccccc2)c1-c1ccccc1,47.3,-70.3% (active),-86.4% (active),-73.6% (active),-91.5% (active),-64.5% (active),4.08% (active),-35% (active),-35.7% (active),-37.5% (active),1.03% (active),25.5,7.82% (active),77.9,-68.1% (active),18%,-20.4% (active),-36.9% (active),–,–
COc1ccc(-c2conc2-c2ccccc2)cc1,41.6,33.2%,45.2%,–,36.5%,33.5%,-14% (active),25.7%,34.4%,–,18.1%,27.7,47.8%,38.2,26.2%,-28.5% (active),7.75% (active),6.05% (active),32.7,–
CC(C)n1cnc2c(Nc3cccc(Cl)c3)nc(N[C@H]3CCCC[C@@H]3N)nc21,78.3,50.6%,31.7%,–,29.9%,49.5%,94.9%,66.6%,7.51% (active),13.9%,–,50.4,55.4%,80.6,29.4%,61.2%,66.7%,–,19.8,–
COc1ccc(CNC(=O)C(=O)[C@H](Cc2ccccc2)NC(=O)c2[nH]c3ccccc3c(=O)c2C)cc1,109,86.6%,97.4%,98.8%,100%,94.4%,100%,110%,97.7%,–,102%,102,99.5%,108,98.3%,103%,98.8%,108%,102,–
COc1ccc(C(=O)n2nc(-c3ccccc3)nc2N)cc1OC,–,90.5%,70.5%,112%,82.4%,84.3%,83.7%,86.8%,87.8%,80.6%,–,96.7,90.9%,80.8,73.5%,94.5%,92.1%,96.5%,92.1,88.2
COc1ccc(-n2c(N)c(-c3nc4ccccc4[nH]3)cc(C#N)c2=O)cc1,105,85%,77.8%,103%,75.9%,92.3%,64%,98.3%,99.3%,–,69.8%,99,77.5%,111,103%,107%,50.1%,77.8%,92.3,–
Cc1ccc(C(=O)N/N=C/c2cccc(Oc3ccccc3)c2)cn1,44.5,68.6%,13.9%,83.3%,85.9%,22.9%,57.6%,82.3%,40%,48.6%,–,93.1,86.7%,80,–,35.7%,50.8%,19.8%,89.5,–
CCCCCCCCCCCCCCCCCC1OCC(COC(=O)O[C@]2(CC)C(=O)OCc3c2cc2n(c3=O)Cc3cc4ccccc4nc3-2)O1 (some centres undefined),116,49%,73.1%,95.5%,62.9%,65.7%,88.6%,29.2%,43.3%,8.38% (active),70.2%,95.6,100%,83.9,81.5%,94.5%,99.5%,66.6%,–,–
COc1cccc(-c2nn(-c3ccccc3)cc2-c2ccnc(N3CCOCC3)c2)c1,96.7,98%,66.2%,92%,84.3%,81.4%,71.7%,97.8%,59.2%,–,96.6%,94.7,84.2%,87.9,79.5%,95.5%,115%,77.5%,67.9,–
COc1ccc(S(=O)(=O)n2cc(C3OC(c4cc(OC)c(OC)c(OC)c4)=NN3C(C)=O)c3ccccc32)cc1OC (centres undefined),95.5,88%,58.2%,94.9%,85.3%,76.2%,117%,73.4%,58.7%,–,80.9%,85.8,77.9%,96.6,83.5%,112%,92.3%,81.7%,61.5,–
